Screening results from PubChem BioAssay.
USP28 inh – inhibitors of human USP28 deubiquitinase. purified USP28, Ub-rhodamine cleavage fluorescence, 30 min. inhibition, % at 25 µM. 47,000 compounds, 3% hits. AID 1645857, 2021
OTUD3 block – inhibitors of human OTUD3 deubiquitinase | OTU domain-containing protein 3 (Homo sapiens), Q5T2D3 | purified OTUD3, Ub-rhodamine fluorescence, 2 h | inhibition, % at 25 µM | 47,000 compounds, 0.7% hits | AID 1645858, 2021
Target sequence (Q5T2D3 whole entry, looked up, the tested form may be a part): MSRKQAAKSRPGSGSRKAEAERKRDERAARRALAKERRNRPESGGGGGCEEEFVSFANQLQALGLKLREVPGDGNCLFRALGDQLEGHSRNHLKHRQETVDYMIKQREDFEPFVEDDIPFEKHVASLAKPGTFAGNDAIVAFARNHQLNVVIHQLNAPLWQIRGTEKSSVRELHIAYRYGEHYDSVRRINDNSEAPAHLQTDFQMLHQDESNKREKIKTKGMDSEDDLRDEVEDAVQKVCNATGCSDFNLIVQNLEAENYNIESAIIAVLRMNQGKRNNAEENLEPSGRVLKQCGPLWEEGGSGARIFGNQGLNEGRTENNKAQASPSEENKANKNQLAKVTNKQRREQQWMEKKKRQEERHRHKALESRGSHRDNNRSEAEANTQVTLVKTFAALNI
Of the large screens only hits and unclear results are named; the others gave an inactive call. This is a sample that favours compounds with a hit; in the whole collection about 3.3% have one here. Rule as the data show it: active = inhibition above about 30%; inactive = the rest.

O=C(Nc1ccncc1)c1nn(-c2ccc(F)cc2)c2c1CCCCC2	none
COc1cccc(NC(=O)C2C3C=CC4(O3)C2C(=O)N(CCc2ccccc2Cl)C4C(=O)NC2CCCCC2)c1 (configuration not stated)	OTUD3 block 31.8
COc1ccc(CCNC(=O)Cn2c(=O)n(CCCCC(=O)NCc3ccc4c(c3)OCO4)c(=O)c3ccccc32)cc1OC	none
O=C(Cn1c(=O)nc(-c2ccccc2)c2ccccc21)NCc1ccc2c(c1)OCO2	USP28 inh 31.1
Cc1cc(-c2cnc(NCc3cccc(F)c3)nc2[C@@H]2CCCO2)on1	USP28 inh 35.1
COc1cc(C(=O)NCC(c2ccsc2)N2CCOCC2)cc(OC)c1OC (configuration not stated)	none
C/C=C/C=C/[C@@H]1Cc2cc(O)cc(O)c2O1	USP28 inh 91, OTUD3 block 87
CC1Cc2ccccc2N1CC(=O)N1CCN(S(=O)(=O)c2ccc(Cl)cc2)CC1 (configuration not stated)	none
N#Cc1cn(CC(=O)N2CCc3ccccc32)c2ccccc12	USP28 inh 52
Cc1ccc2c(NCc3ccc4c(c3)OCO4)c(-c3nc(C)no3)cnc2n1	USP28 inh 42.9
COc1ccccc1Oc1nc(-c2ccccc2)cc(C)c1S(C)(=O)=O	USP28 inh 37.0
COc1ccc(-n2nc3c(c2NC(=O)/C=C\c2ccccc2)CS(=O)(=O)C3)cc1	none
COc1ccc(CC(NCc2ccco2)c2ccccc2)cc1 (configuration not stated)	none
CCN(CC)C(=O)c1ncn2c1CN(CC1CC1)S(=O)(=O)c1ccccc1-2	none
CCC(C(=O)NCCc1ccc(Cl)cc1)n1cnc2onc(C)c2c1=O (configuration not stated)	none
Cc1nn(-c2cccc(C(F)(F)F)c2)c2c1C(c1ccccc1)N1C=C(Cl)C=C(Cl)C1=N2 (configuration not stated)	none
CC(C)C(=O)N1C[C@@H]2CN(Cc3ccc(O)cc3)[C@@H]2C1	none
NC(=O)C1CCCN(C(=O)C2CCC3(CC2)CNC(=O)c2cc(Cl)ccc2O3)C1 (configuration not stated)	none
COc1ccc(Cl)cc1C(=O)NNC(=O)c1cc(-c2ccccc2)n[nH]1	none
O=C(N[C@@H]1CC[C@H]2Oc3ccccc3N[C@H]2[C@@H]1O)c1cccc(F)c1	none
O=C1Nc2ccccc2C12CCN(S(=O)(=O)c1cccc(F)c1)C2 (configuration not stated)	none
COc1ccc(COc2ncnc3ccc(Br)cc23)cc1F	none
O=C(Cn1nnc2ccccc21)N1CCCC(Cc2ccn[nH]2)C1 (configuration not stated)	none
O=c1c2ccccc2ncn1C1CCN(S(=O)(=O)c2ccccc2F)CC1	none
COc1ccc(CNc2nn3c(-c4ccncc4)cnc3s2)cc1	USP28 inh 69.8
CC1=C(C(=O)OCc2ccc3c(c2)OCO3)C(c2ccccc2C)CC(=O)N1 (configuration not stated)	none
c1ccc(OCc2nc(-c3ccn4cnnc4c3)no2)cc1	none
O=C(Nc1cccc(F)c1)c1cnn(-c2ccccc2)c1C1CCNCC1	none
Cc1ccc(CN2CC[C@@H]3[C@H]2C(=O)NC[C@H](CCC(=O)NCc2cccnc2)N3C)cc1	none
COCCCn1cnc2c(-c3ccccc3)cn(CC(=O)NCc3ccc(C)cc3)c2c1=O	none
CNC(=O)c1c2n(c3ncccc13)CC(C)N(C(=O)c1ccc(Cl)cc1)C2 (configuration not stated)	none
Cc1ccc(C(c2c(O)cc(C)n(Cc3ccccc3)c2=O)N2CCN(CCO)CC2)cc1 (configuration not stated)	none
Cn1cc2nc(SCC(=O)Nc3ccc(Cl)cc3F)n(CC3CC3)c(=O)c2n1	none
O=C(Nc1ccc(-c2nnc3n2CCCCC3)cc1)c1cc2ccccc2o1	USP28 inh 35
O=C(Cn1c(=O)n(CCC(=O)N2CCc3ccccc3C2)c(=O)c2ccccc21)NCc1ccccc1Cl	USP28 inh 49.1
COC(=O)c1sc2ccccc2c1NC(=O)c1ccc(Br)s1	none
CCN(CC)C(=O)[C@@]1(c2ccc(F)cc2)C[C@H]1COc1ccccc1	none
Cn1cc(N2CCC3(CCN(Cc4cccnc4)CC3)C2=O)cn1	none
O=C1CC(C(=O)Nc2cccc(Cl)c2)c2ccc(F)cc2N1 (configuration not stated)	none
O=S(=O)(c1ccc(F)c(F)c1)N1CCN(c2cc(-c3ccncc3)[nH]n2)CC1	none
Cc1cccc(C(=O)Nc2ccc(N3CCCCC3)c(NC(=O)Nc3ccccc3Cl)c2)c1	none
CC1(C(=O)NCc2ccc(F)cc2)Cn2nc(-c3ccco3)cc2C(=O)N1c1ccc2c(c1)OCCO2 (configuration not stated)	USP28 inh 35
COc1ccc(COC(=O)C2=C(C)NC(=O)CC2c2cccc([N+](=O)[O-])c2)cc1 (configuration not stated)	USP28 inh 86
Cc1cccc(NC(=O)c2ccc(C)c(C)c2)c1	USP28 inh 34.2
O=C1CN(C(=O)COC(=O)CCCN2C(=O)c3cccc4cccc(c34)C2=O)c2ccccc2N1	USP28 inh 46
COc1cc(O)c2c(c1)C1=CC(=O)C(O)=C[C@]1(C)OC2=O	USP28 inh 36, OTUD3 block 41
COc1ccccc1OCCNC(=O)c1cc(C2CC2)nc2c1cnn2C(C)C	USP28 inh 61.3
O=C1CN(C(=O)COC(=O)c2ccc(Cl)cc2)c2ccccc2N1	none
NS(=O)(=O)c1cc(C(=O)OCC(=O)c2ccc3c(c2)OCCO3)ccc1Cl	USP28 inh 70
Cc1cncc(C2CCCN2Cc2nc3ccccc3n2C)n1 (configuration not stated)	none
CCOC(=O)C1CCN(c2nc(-c3ccc(Cl)cc3)nc3c2oc2ccccc23)CC1	none
CCc1nnc(NC(=O)Cn2ncc3ccccc32)s1	none
CC(=O)c1cccc(NC(=O)c2ccc(CN(c3ccc(C)c(C)c3)S(C)(=O)=O)cc2)c1	USP28 inh 72.9
CCC(C)NCc1c(C(=O)O)n(Cc2ccccc2)c2ccccc12 (configuration not stated)	none
O=C(CCCn1c(=O)c2ccccc2n(CC(=O)NCc2ccccc2Cl)c1=O)NCc1ccc2c(c1)OCO2	USP28 inh 32.6
O=C1CC(O)C(C2=CC(=O)c3c(O)cccc3C2=O)O1 (configuration not stated)	USP28 inh 83, OTUD3 block 71
O=C(C[C@@H]1CCN2C[C@@H]1CCCOc1ccccc1CN(C(=O)COc1ccccc1)CC2=O)N1CCOCC1	USP28 inh 55
Fc1cccc(CNc2cc(-n3ccnc3)ncn2)c1	USP28 inh 31.9
O=c1[nH]c(=O)n(-c2ccc(F)cc2)c(O)c1C1NCCc2c1[nH]c1ccccc21 (configuration not stated)	none
Cc1nnc(-c2ccc(=O)n(CC(=O)Nc3ccc(Cl)cc3)c2)o1	none
Cc1sc2nc(C3CC3)n(C3CCN(CC(=O)N(C)C)CC3)c(=O)c2c1C	none
Cc1cc2n(n1)CC(C)(C(=O)NCc1ccccc1)N(c1ccc3c(c1)OCCO3)C2=O (configuration not stated)	none
CCOc1ccccc1NC(=O)Cn1c(=O)n(CCC(=O)NCc2ccc3c(c2)OCO3)c(=O)c2sccc21	none (no result: USP28 inh)
Nc1ccc(NC(=O)c2cc3c(s2)CCC3)cc1[N+](=O)[O-]	USP28 inh 31
O=C(Cc1ccccc1)c1ccc(Br)s1	USP28 inh 35
CC(C)n1cnnc1C1CCN(Cc2ccoc2)CC1	none
CC(C(=O)N1CCC(c2onc3c2CCCC3)CC1)c1ccccc1 (configuration not stated)	none
O=C(O)c1ccccc1C(=O)Nc1ccc(SC(C(=O)Nc2cccc(Cl)c2)c2ccccc2)cc1 (configuration not stated)	USP28 inh 34
Cc1ccccc1N1C(=O)/C(=C\c2cccn2C)c2ccccc2C1=O	none
CN(Cc1ccc2c(c1)OCO2)C(C(=O)N1CCCC1)c1ccccc1 (configuration not stated)	none
